Inconclusive results are not listed. Calls of active or inactive are those of the source. Unless noted, the call rests on the fitted dose curve.
Tests used:
[1] = Nuclear factor erythroid 2-related factor 2/antioxidant responsive element (Nrf2/ARE) small molecule agonists: qHTS cell viability counter screen in human keratinocytes (AID 1919968; active means well fitted curve in the direction sought with a large enough effect in the repeat runs; an effect the other way counts as inactive or inconclusive; further: nearly all actives have a fitted effect of over 55% in size)
Procedure, shortened: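 KeratinoSens HaCaT cells, 1,500/well, preincubated 5 h, then exposed to compounds in DMSO for 23 h at 37 C/5% CO2. Viability read as CellTiter-Fluor fluorescence after 1 h, in the same wells as the ARE-luciferase read.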

[2] = Nuclear factor erythroid 2-related factor 2/antioxidant responsive element (Nrf2/ARE) small molecule agonists: luciferase reporter gene qHTS assay in human keratinocytes (AID 1919969); further: nearly all actives have a fitted effect of over 35% in size
[3] = target: Gonadotropin-releasing hormone receptor (Homo sapiens) (UniProt P30968); assay: Human gonadotropin-releasing hormone receptor (GnRHR) small molecule agonists, calcium flux assay in GnRHR-HEK293 cells (AID 1920063); further: nearly all actives have a fitted effect of over 35% in size
Procedure, shortened: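 HEK293 cells stably expressing human GnRHR were dye-loaded for 1 h at 37 C. Compound was added in agonist mode and fluorescence (Ex/Em 480/540) recorded kinetically for 3 min. Fifteen concentrations, triplicates.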

[4] = target: KiSS-1 receptor (Homo sapiens) (UniProt Q969F8); assay: Human kisspeptin (KISS1R) small molecule agonists, calcium flux assay in KISS1R-HEK293 cells (AID 1920064; active means well fitted curve in the direction sought with a large enough effect in the repeat runs; an effect the other way counts as inactive or inconclusive)
Procedure, shortened: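 HEK293 cells stably expressing human KISS1R were loaded with calcium dye for 1 h at 37 C, then given compound; fluorescence (Ex/Em 480/540) was read kinetically for 3 min. Fifteen concentrations, triplicate.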

[5] = G protein-coupled receptor (GPCR) small molecule agonists, calcium flux assay: HEK293 wild type cell line counter screen (AID 1920065)
Procedure, shortened: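 Wild-type HEK293 cells plated 18 h, loaded with calcium dye 1 h at 37 C, then compounds added in agonist mode (ATP as positive control). Kinetic fluorescence Ex/Em 480/540 recorded 3 min at 1 sec intervals; 15 concentrations, triplicate.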

[6] = p53 small molecule agonists, cell-based qHTS assay with rat liver microsomes (AID 1963578)
Procedure, shortened: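 Cells carrying a p53 response element–beta-lactamase reporter were plated and rested 5 h, then dosed with compound in DMSO plus rat liver microsomes and NADPH, each at 0.5 mg/mL final. After 16 h at 37 C, LiveBLAzer substrate was added for 2 h.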

[7] = p53 small molecule agonists, cell-based qHTS assay with rat liver microsomes: qHTS cell viability counter screen (AID 1963580); further: nearly all actives have a fitted effect of over 45% in size
Procedure, shortened: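 HCT-116 p53RE-bla, 4,000 cells/well, 5 h pre-incubation; cpd + rat liver microsomes 0.5 mg/mL + NADPH 0.5 mg/mL (final); 16 h, 37 C; CellTiter-Glo, 30 min RT; luminescence.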

[8] = p53 small molecule agonists, cell-based qHTS assay: qHTS cell viability counter screen (AID 1963581); further: nearly all actives have a fitted effect of over 45% in size
Procedure, shortened: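 p53RE-bla HCT-116 cells, compounds added 5 h after plating and incubated 16 h at 37 C. Cytotoxicity measured in the same wells as intracellular ATP by CellTiter-Glo luminescence after 30 min at room temperature.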

[9] = target: 5-hydroxytryptamine receptor 2A (Homo sapiens) (UniProt P28223); assay: 5-hydroxytryptamine receptor 2A (HTR2A) small molecule agonists, cell-based qHTS assay (AID 1963587); further: nearly all actives have a fitted effect of over 30% in size
Procedure, shortened: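 Kinetic calcium-flux fluorescence (2 min, 1 sec intervals) after compound addition in agonist mode. HTR2A-CHO cells were cultured 18 h, then dye-loaded 1 h at 37 C.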

[10] = target: Muscarinic acetylcholine receptor M1 (Homo sapiens) (UniProt P11229); assay: Cholinergic receptor muscarinic 1 (CHRM1) small molecule agonists, cell-based qHTS assay (AID 1963589); further: nearly all actives have a fitted effect of over 35% in size
Procedure, shortened: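 CHO cells stably expressing human CHRM1 were loaded with calcium dye for 1 h at 37 C, then compound was added in agonist mode. Intracellular calcium fluorescence was followed kinetically at 1 s intervals. Fifteen concentrations were tested in three independent runs.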

[11] = cAMP Responsive Elements (CRE) small molecule agonists, cell-based qHTS assay (AID 1963590)
Procedure, shortened: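 CRE-bla HEK 293T cells, 2,000/well in DMEM with 10% dialyzed FBS and 25 mM HEPES, pre-incubated 18 h at 37 C, then exposed to compound 3 h at 37 C. Beta-lactamase reporter read with LiveBLAzer B/G FRET substrate after 2 h at room temperature.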

[12] = cAMP Responsive Elements (CRE) small molecule antagonists, cell-based qHTS assay (AID 1963591; active means well fitted inhibition curve with a large enough effect in the signal ratio in the repeat runs, not every such curve was filed as active; the % refers to the signal ratio)
Procedure, shortened: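 CRE-bla HEK293T cells plated 18 h, then given compound plus NKH477 at 0.25 uM final for 3 h at 37C. Beta-lactamase reporter read with LiveBLAzer B/G FRET substrate after 2 h at room temperature.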

[13] = target: Beta-2 adrenergic receptor (Homo sapiens) (UniProt P07550); assay: Adrenergic beta2 receptor (ADRB2) small molecule antagonists, cell-based qHTS assay (AID 1963592); further: series mostly up to about 92 µM; nearly all actives have a fitted effect of over 50% in size
Procedure, shortened: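 Cells (CHO, stable ADRB2 overexpression) incubated 18-20hr at 37C; compounds added from DMSO; agonist mix (1nM isoproterenol, 100uM IBMX, 25uM Ro-20-1724) added; 0.5hr RT; d2-cAMP and anti-cAMP-cryptate added; 1hr RT; 665/615 nm read.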

[14] = target: Beta-2 adrenergic receptor (Homo sapiens) (UniProt P07550); assay: Adrenergic beta2 receptor (ADRB2) small molecule agonists, cell-based qHTS assay (AID 1963593);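 further: CHO cells stably overexpressing human ADRB2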
Procedure, shortened: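 CHO cells stably over-expressing ADRB2 were plated overnight at 37C, then dosed with compounds plus a stimulation mix containing 100uM IBMX and 25uM Ro-20-1724 for 0.5hr at room temperature. cAMP was measured by HTRF competition, 1hr.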

[15] = target: D(2) dopamine receptor (Homo sapiens) (UniProt P14416); assay: Dopamine D2 receptor (DRD2) small molecule agonists, cell-based qHTS assay (AID 1963594); further: nearly all actives have a fitted effect of over 35% in size
Procedure, shortened: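 cAMP accumulation in DRD2-HEK293 cells measured by HTRF after 1 h detection; compounds added 10 min before NKH477 (200nM […]) forskolin-analogue stimulation, 30 min at room temperature, with Ro20-1724 present at 0.1 mM final.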

[16] = target: D(2) dopamine receptor (Homo sapiens) (UniProt P14416); assay: Dopamine D2 receptor (DRD2) small molecule antagonists, cell-based qHTS assay (AID 1963595; active means well fitted inhibition curve with a large enough effect in the signal ratio in the repeat runs, with a control signal flat; the % refers to the signal ratio)
Procedure, shortened: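 In this cell-based antagonist screen, compounds act for 10 min at room temperature before a 30 min challenge with 12 nM quinpirole and 200 nM NKH477. cAMP is quantified by HTRF competition in DRD2-HEK293 cells containing 0.1 mM Ro20-1724.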

[17] = p53 small molecule agonists, cell-based qHTS assay with human liver microsomes: qHTS cell viability counter screen (AID 1963579); further: nearly all actives have a fitted effect of over 45% in size
Procedure, shortened: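 Cytotoxicity counter screen: p53RE-bla, 4,000 cells/well; 5 h settle, 37 C/5% CO2; cpd + HLM 0.5 mg/mL + NADPH 0.5 mg/mL (final); 16 h, 37 C; CellTiter-Glo, 30 min RT, luminescence.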

[18] = p53 small molecule agonists, cell-based qHTS assay (AID 1963582; active means well fitted activation curve with a large enough effect in the signal ratio in the repeat runs, not every such curve was filed as active; the % refers to the signal ratio)
Procedure, shortened: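 p53RE-bla reporter cells, compounds added in DMSO after 5 h plating, incubated 16 h at 37 C. Beta-lactamase read via 2 h room-temperature LiveBLAzer B/G FRET substrate, fluorescence intensity.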

[19] = target: 5-hydroxytryptamine receptor 2A (Homo sapiens) (UniProt P28223); assay: 5-hydroxytryptamine receptor 2A (HTR2A) small molecule antagonists, cell-based qHTS assay (AID 1963586); further: nearly all actives have a fitted effect of over 45% in size
Procedure, shortened: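 Antagonist-mode intracellular calcium assay: DOI (4 nM) added after 5 min compound pre-incubation at room temperature to dye-loaded HTR2A-CHO cells. Fluorescence followed for 3 min, sampled every second.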

[20] = target: Muscarinic acetylcholine receptor M1 (Homo sapiens) (UniProt P11229); assay: Cholinergic receptor muscarinic 1 (CHRM1) small molecule antagonists, cell-based qHTS assay (AID 1963588); further: nearly all actives have a fitted effect of over 40% in size
Procedure, shortened: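 CHRM1-CHO calcium-flux assay, antagonist mode. Cells were seeded 18 h, dye-loaded 1 h at 37 C and given compound for 5 min at RT, then acetylcholine was added at 50nM. FDSS fluorescence was read 3 min; 15 concentrations, three runs.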

Measured: Potency

Chain of D(2) dopamine receptor (Homo sapiens) (P14416 whole entry, looked up): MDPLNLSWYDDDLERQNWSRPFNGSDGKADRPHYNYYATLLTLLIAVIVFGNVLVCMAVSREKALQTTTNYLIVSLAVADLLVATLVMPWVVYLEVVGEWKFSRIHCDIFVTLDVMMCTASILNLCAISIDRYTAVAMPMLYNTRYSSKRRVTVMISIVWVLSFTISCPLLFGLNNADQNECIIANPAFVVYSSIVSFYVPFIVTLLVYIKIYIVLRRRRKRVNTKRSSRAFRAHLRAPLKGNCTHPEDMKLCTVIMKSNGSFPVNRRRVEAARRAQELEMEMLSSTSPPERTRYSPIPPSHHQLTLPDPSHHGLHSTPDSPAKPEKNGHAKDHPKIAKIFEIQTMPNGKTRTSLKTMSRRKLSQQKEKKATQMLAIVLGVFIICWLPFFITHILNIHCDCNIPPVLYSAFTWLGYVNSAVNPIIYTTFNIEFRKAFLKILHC
Chain of Gonadotropin-releasing hormone receptor (Homo sapiens) (P30968 whole entry, looked up): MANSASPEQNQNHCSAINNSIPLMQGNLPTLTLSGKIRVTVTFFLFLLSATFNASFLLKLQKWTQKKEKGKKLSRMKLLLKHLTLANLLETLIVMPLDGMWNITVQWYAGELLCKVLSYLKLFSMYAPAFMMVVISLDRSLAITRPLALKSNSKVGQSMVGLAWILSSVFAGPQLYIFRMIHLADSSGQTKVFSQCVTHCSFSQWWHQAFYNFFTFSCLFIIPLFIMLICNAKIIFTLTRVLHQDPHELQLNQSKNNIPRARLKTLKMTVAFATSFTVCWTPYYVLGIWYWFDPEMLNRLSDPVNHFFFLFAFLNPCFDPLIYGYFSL
Chain of Muscarinic acetylcholine receptor M1 (Homo sapiens) (P11229 whole entry, looked up): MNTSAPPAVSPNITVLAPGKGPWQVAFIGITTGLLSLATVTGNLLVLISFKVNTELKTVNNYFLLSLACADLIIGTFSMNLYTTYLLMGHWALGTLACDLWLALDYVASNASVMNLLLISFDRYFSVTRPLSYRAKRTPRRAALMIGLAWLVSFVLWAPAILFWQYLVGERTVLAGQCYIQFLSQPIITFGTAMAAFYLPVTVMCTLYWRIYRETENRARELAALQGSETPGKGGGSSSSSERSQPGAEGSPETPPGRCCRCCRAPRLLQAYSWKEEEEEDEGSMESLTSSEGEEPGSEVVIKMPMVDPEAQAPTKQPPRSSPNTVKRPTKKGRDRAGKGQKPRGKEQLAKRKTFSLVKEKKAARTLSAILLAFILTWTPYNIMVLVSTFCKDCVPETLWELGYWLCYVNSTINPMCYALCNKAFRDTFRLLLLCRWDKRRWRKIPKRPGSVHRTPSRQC
Chain of KiSS-1 receptor (Homo sapiens) (Q969F8 whole entry, looked up): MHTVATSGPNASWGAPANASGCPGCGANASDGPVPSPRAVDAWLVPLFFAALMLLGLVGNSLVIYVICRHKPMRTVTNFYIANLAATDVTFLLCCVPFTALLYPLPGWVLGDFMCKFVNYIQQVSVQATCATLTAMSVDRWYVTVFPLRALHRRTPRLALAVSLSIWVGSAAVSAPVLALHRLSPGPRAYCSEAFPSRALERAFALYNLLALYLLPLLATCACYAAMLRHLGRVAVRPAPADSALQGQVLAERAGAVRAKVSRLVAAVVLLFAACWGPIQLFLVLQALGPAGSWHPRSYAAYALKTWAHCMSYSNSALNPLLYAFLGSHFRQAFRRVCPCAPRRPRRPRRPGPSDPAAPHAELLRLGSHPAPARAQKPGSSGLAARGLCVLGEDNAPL
Chain of Beta-2 adrenergic receptor (Homo sapiens) (P07550 whole entry, looked up): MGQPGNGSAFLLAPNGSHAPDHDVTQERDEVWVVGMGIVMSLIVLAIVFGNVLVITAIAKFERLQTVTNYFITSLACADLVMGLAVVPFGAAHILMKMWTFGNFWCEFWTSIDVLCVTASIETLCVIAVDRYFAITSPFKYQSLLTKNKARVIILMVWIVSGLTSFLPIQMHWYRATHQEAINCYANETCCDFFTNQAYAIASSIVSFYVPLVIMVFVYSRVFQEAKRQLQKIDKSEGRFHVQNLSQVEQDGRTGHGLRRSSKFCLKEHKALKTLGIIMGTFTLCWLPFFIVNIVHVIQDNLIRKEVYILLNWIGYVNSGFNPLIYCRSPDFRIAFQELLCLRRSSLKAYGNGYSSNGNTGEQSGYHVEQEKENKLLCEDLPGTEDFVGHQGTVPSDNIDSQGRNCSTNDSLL
Chain of 5-hydroxytryptamine receptor 2A (Homo sapiens) (P28223 whole entry, looked up): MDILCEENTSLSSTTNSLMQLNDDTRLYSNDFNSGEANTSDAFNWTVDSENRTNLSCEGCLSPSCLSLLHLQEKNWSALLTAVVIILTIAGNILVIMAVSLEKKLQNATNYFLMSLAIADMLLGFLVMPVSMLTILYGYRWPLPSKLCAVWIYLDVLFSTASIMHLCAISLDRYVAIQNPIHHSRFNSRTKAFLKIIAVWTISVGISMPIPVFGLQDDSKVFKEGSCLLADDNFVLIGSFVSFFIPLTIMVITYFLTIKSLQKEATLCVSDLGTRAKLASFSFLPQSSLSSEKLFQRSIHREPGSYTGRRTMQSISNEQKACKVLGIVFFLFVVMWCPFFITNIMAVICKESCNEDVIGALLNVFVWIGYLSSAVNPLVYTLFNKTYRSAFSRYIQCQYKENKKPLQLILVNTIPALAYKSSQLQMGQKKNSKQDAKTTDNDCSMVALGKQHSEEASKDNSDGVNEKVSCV

Cc1ccc(S(=O)(=O)NC(=O)NC2CCCCCCC2)cc1
not listed: [17] | [18] | [19] | [20]
inactive: all other assays above

CC1(C)CO[C@@H](CC(=O)O)CN1
not listed: [6] | [16]
inactive: all other assays above

CC(=O)OCC1=C(C(=O)O)N2C(=O)[C@@H](NC(=O)Cc3cccs3)[C@H]2SC1
not listed: [6] | [15]
inactive: all other assays above

O=C(O)c1cc(=O)c2c(OCC(O)COc3cccc4oc(C(=O)O)cc(=O)c34)cccc2o1
not listed: [9] | [10] | [11] | [17] | [19] | [20]
inactive: all other assays above

COC(=O)CCCCC(=O)O
not listed: [6]
inactive: all other assays above

CCC/C=C/CO
not listed: [6]
inactive: all other assays above

Source: PubChem BioAssay (Tox21)
